High-throughput results (PubChem BioAssay)
Compounds with a hit are over-represented: about 19% of the library has one in this group of screens.
DT40 TDP1 no CPT: qHTS for Inhibitors of human tyrosyl-DNA phosphodiesterase 1 (TDP1): qHTS in cells in absence of CPT; DT40 Tdp1-/- hTDP1 cells, no CPT, ATP luminescence, 48 h; Potency, µM (series often up to 46.2 µM), without a hit: at the top dose activity change, negative = growth inhibition, hits mostly inhibitors; 420,000 tested, 15% active; also: potency is read from the fitted curve at half-maximal effect; nearly all actives have a fitted effect of over 55% in size
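Chicken DT40 Tdp1-/- cells stably complemented with human TDP1 were seeded at 400 cells/well with DMSO in place of 20 nM camptothecin. After compound pinning, cells grew at least 48 hr at 37 °C; viability read by CellTiter-Glo luminescence.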
HT1080 IDH1KD tx: qHTS for induction of synthetic lethality in tumor cells producing 2HG: qHTS for the HT-1080-IDH1KD cell line; HT-1080 IDH1 knockdown viability, ATP luminescence, 48 h; Potency, µM (series often up to 46.1 µM), inactives show at the highest dose activity, negative = toxicity, usual class: cytotoxic; 360,000 tested, 2% active; AID 686971, 2013;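 also: potency is read from the fitted curve at half-maximal effect; 0% = DMSO wells and -100% = cell-free medium wells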
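Cytotoxicity counter-line: IDH1KD HT-1080, 48 h, CellTiter-Glo. Curves classed by r2, magnitude and activity.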
HT1080-NT tox: qHTS for induction of synthetic lethality in tumor cells producing 2HG: qHTS for the HT-1080-NT fibrosarcoma cell line; Potency, µM (top dose mostly 46.1 µM), for inactives: at the highest dose activity, negative = less viability, hits mostly cytotoxic; 360,000 tested, 1.6% active; HT-1080-NT fibrosarcoma viability, CellTiter-Glo ATP luminescence, 48 h;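 also: NT is the 2HG producing partner of a matched IDH1 knockdown line; potency is read from the fitted curve at half-maximal effect; 0% = DMSO-treated cells and -100% = media-only wells without cells; nearly all actives have a fitted effect of over 55% in size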
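A 48-hour cytotoxicity screen used HT-1080-NT cells plated 2 hours before compound delivery. ATP-based CellTiter-Glo luminescence measured viability, normalized to DMSO and no-cell controls.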
ELG1 repair inh: qHTS screen for small molecules that inhibit ELG1-dependent DNA repair in human embryonic kidney (HEK293T) cells expressing luciferase-tagged ELG1 | HEK293T ELG1-luciferase reporter, luminescence, 16 h; DNA damage induced by 5-fluorouridine | Potency, µM (highest dose often 46.1 µM), for inactives: at the highest dose activity change, negative = inhibition, most hits filed as inhibitors | 330,000 tested, 2.3% active; also: potency is read from the fitted curve at half-maximal effect; nearly all actives have a fitted effect of over 55% in size
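Step one: seed 2,000 cells per well. Step two: pin-transfer compound or DMSO alongside 5-fluorouridine. Step three: incubate 16 hr, 37 °C, 5% CO2. Step four: add ONE-Glo, wait 30 min, read luminescence.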
DT40 TDP1 CPT: qHTS for Inhibitors of human tyrosyl-DNA phosphodiesterase 1 (TDP1): qHTS in cells in presence of CPT; chicken DT40 Tdp1-/-;hTDP1 cells + 20 nM CPT, ATP luminescence, 48 h; Potency, µM (series often up to 46.2 µM), for the others: top-dose activity change, negative = growth inhibition, most hits filed as inhibitors; 420,000 tested, 12% active; AID 686979, 2013; also: potency is read from the fitted curve at half-maximal effect; nearly all actives have a fitted effect of over 55% in size
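Chicken DT40 Tdp1-/- cells complemented with human TDP1, 400 cells/well, exposed to compounds plus 20 nM camptothecin for at least 48 h at 37 C; viability read as ATP content by CellTiter-Glo luminescence.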
IL1B secr inh: qHTS for Inhibitors of Inflammasome Signaling: IL-1-beta AlphaLISA Primary Screen; THP-1 LPS/ATP IL-1B secretion, AlphaLISA, 16 h; hits give low values; activity change, % at 57.5 µM; 360,000 tested, 4.7% active; AID 743279, 2014; in the data active = activity change below about -50%; inconclusive = mostly about -30% to -49%
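THP-1 cells pretreated 1 hr with compounds (up to 57.5 uM final), then stimulated with LPS (250 ng/mL final) plus ATP (1.25 mM final); secreted IL-1B measured by AlphaLISA after 16 hr, decreased signal indicating inhibition.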
Active calls of the source: *; ? = inconclusive; · = not tested or not shown; [ ] = another dose, or the depositor's remark. Unless noted, calls follow the shape of the dose curve; as a rule, active = well fitted curve in the direction sought with a large enough effect; inconclusive = small, poorly fitted or top-dose-only effect, or another doubt; inactive = no such curve, though single readings can be large; an effect the other way counts as inactive or inconclusive. Unless noted, % is scaled to controls: 0 for no effect and ±100 for the full control effect.

SMILES	DT40 TDP1 no CPT	HT1080 IDH1KD tx	HT1080-NT tox	ELG1 repair inh	DT40 TDP1 CPT	IL1B secr inh
CCOc1ccccc1C(=O)Nc1cc2c(cc1N1CCOCC1)n(C)c(=O)n2C	16µM*	·	·	·	15µM*	·
Cn1c(=O)[nH]c(=O)c2c1nc(SCC(=O)Nc1ccccc1)n2Cc1ccccc1	18µM*	0%	-1%	-18%	23µM*	-15
CCn1ccc2c(OCC(=O)Nc3ccc(OC)cc3OC)cccc2c1=O	6.5µM*	·	·	·	?	·
CC1C(=O)N(Cc2cn(CCC3OCCCO3)nn2)CCS(=O)(=O)N1Cc1ccc(-c2ccc(F)cc2)cc1 (stereo unspecified)	18µM*	-15%	4%	·	12µM*	-12
Cc1ccc(C(=O)c2cn(Cc3cc(C)ccc3C)c3nc(C)ccc3c2=O)cc1	21µM*	·	·	·	?	·
O=C(C1CCN(S(=O)(=O)c2c(Cl)cccc2Cl)CC1)N1CCCCCCC1	?	-6%	1%	?	-21%	-20
N=C(SC1CC(=O)N(c2ccc(F)cc2)C1=O)N1N=C(c2ccccc2)CC1c1ccccc1 (stereo unspecified)	?	0%	1%	?	16µM*	16
CC1CCC(C(C)C)C(OC(=O)Cn2c(-c3ccccc3)[n+](C)c3ccccc32)C1 (stereo unspecified)	0.46µM*	9.2µM*	?	6.5µM*	0.52µM*	-103*
COc1ccc(OC)c(CN2CCN(C(=O)c3ccc(S(=O)(=O)Nc4ccccc4F)cc3)CC2)c1	?	-7%	1%	-2%	?	25
CC(C)(C)OC(=O)N(Cc1ccccc1)Cc1cccc(OCc2cccc(NC(=O)C3CC3)c2)c1	?	-21%	-5%	·	?	?
C[C@H](CO)N1C[C@H](C)[C@@H](CN(C)S(=O)(=O)c2ccc(F)cc2)Oc2ccc(NC(=O)Nc3ccc(C(F)(F)F)cc3)cc2C1=O	?	?	?	21µM*	?	?
O=C(NC1CCCC1)C(c1ccc(F)cc1)N1CCC(O)(c2ccc(Cl)cc2)CC1 (stereo unspecified)	?	-13%	-29%	·	?	-1
COc1cccc(C(C)(O)c2nc(-c3ccoc3)cs2)c1 (stereo unspecified)	?	9%	21%	·	?	-17
Cc1ccc(OCC(=O)Nc2ccc(C)c(S(=O)(=O)N3CCCCCC3)c2)c([N+](=O)[O-])n1	?	-7%	-2%	16µM*	?	?
Cc1cc(C)cc(NC(=S)N(CCN2CCCCC2)Cc2ccco2)c1	?	-1%	-10%	?	?	-12
CCOC(=O)CC1=CCc2c1ccc(OC)c2OC	-26%	?	19%	·	-8%	13
CCc1nc2ccc(C(=O)NCCc3ccc(OC)cc3OC)cc2nc1CC	18µM*	·	·	·	26µM*	·
COc1ccc(/C=C/C(=O)Nc2ccc3nc4c(c(Nc5ccc(OC)c(OC)c5)c3c2)CCCC4)cc1	4.6µM*	·	·	·	3.7µM*	·
CN(C)C(=O)c1ccc(-c2nc(Nc3ccccc3)c3ccccc3n2)cc1	16µM*	·	·	·	?	·
CC(=O)N1c2ccc(S(=O)(=O)N3CCCC3)cc2CC1C(=O)Nc1cc(C)cc(C)c1 (stereo unspecified)	23µM*	-4%	0%	6%	?	13
Clc1ccc2ncc(-c3nnnn3-c3ccccc3)c(-c3ccccc3)c2c1	?	?	21µM*	-14%	?	5
COc1ccc(Nc2c3c(nc4ccc(NC(=O)/C=C/c5cc(OC)c(OC)c(OC)c5)cc24)CCCC3)cc1OC	1.8µM*	·	·	·	1µM*	·
CN(C)S(=O)(=O)N1CCC(Oc2ccc(C(=O)NCc3cnn(C)c3)cc2)CC1	21µM*	8%	4%	?	-21%	38
CC(C)CC(C(=O)NC1CCCC1)N(Cc1ccc2c(c1)OCO2)C(=O)c1snc(C(N)=O)c1N (stereo unspecified)	-9%	1%	-1%	?	13%	16
CS(=O)(=O)c1ccc(Cn2c3c(c4cc(F)cc(F)c42)CCC[C@H]3CC(=O)O)cc1	-7%	·	·	·	14%	·
SMILES	DT40 TDP1 no CPT	HT1080 IDH1KD tx	HT1080-NT tox	ELG1 repair inh	DT40 TDP1 CPT	IL1B secr inh
Cc1cccc(NC(=O)CSc2nc3n[nH]c(C)c3c(=N)n2-c2cccc(Cl)c2)c1	15µM*	·	·	·	18µM*	·
CC(=O)Nc1cccc(-c2cn3cccnc3n2)c1	2%	·	·	·	3%	·
Cn1c(/C(C#N)=N/O)nc2ccccc21	11%	8%	10%	5%	12%	2
CC1(C)CC(=O)c2cc(-c3nc(-c4ccc(Cl)cc4)cs3)c(=O)n(-c3ccc(Cl)cc3)c2C1	-8%	·	·	·	-11%	·
C[C@H](CN1CCCC1)C(=O)c1ccc(C(F)(F)F)cc1	-4%	·	·	·	6%	·
CC(C)N1CCc2[nH]c(=S)[nH]c(=O)c2C1	16µM*	3%	15%	18%	?	37
CC(=O)CC1c2ccccc2C=C(c2ccsc2)N1c1ccc(-c2cccs2)cc1 (stereo unspecified)	10µM*	4%	16%	·	10µM*	51
N#Cc1c(NC(=O)c2ccc([N+](=O)[O-])o2)sc2c1CCC2	10µM*	?	?	?	18µM*	-94*
CN(C(=O)c1ccc(COc2ccccc2Cl)o1)c1ccccc1	-25%	-7%	-4%	?	-24%	29
O=C(CN1C(=O)NC(c2ccccc2)(c2ccccc2)C1=O)N1CCN(c2ccc(F)cc2)CC1	?	?	?	?	?	-6
Cc1cc(O)c(NC(=O)c2cc([N+](=O)[O-])ccc2Cl)cc1C	-27%	?	?	?	?	-84*
O=C(CCN1C(=O)/C(=C/c2cccs2)SC1=S)Nc1ccc(O)cc1	?	?	-7%	-4%	-21%	-4
Cc1ccc(/C=N/NC(=O)c2cccs2)o1	-2%	-1%	3%	?	-10%	-5
